NPYLR7 agonist = mosquito NPYLR7 agonism; actives 0.15% (n = 270,000); AID 1259423; HEK293T NPYLR7/Galpha15, GCaMP6s calcium fluorescence; activation, % at 10 µM; in the data active = activation above about 40%;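 note: 0% = vehicle and 100% = reference agonist at the receptor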
hcGAS inh = blocks human cGAS activity; Q8N884; recombinant h-cGAS, ATP depletion, Kinase-Glo luminescence; inhibition, % at 12.5 µM; actives 0.081% (n = 290,000); AID 1259398;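 note: 0% = vehicle reaction and 100% = reaction without DNA for no activity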
Target sequence (Q8N884 whole entry, looked up): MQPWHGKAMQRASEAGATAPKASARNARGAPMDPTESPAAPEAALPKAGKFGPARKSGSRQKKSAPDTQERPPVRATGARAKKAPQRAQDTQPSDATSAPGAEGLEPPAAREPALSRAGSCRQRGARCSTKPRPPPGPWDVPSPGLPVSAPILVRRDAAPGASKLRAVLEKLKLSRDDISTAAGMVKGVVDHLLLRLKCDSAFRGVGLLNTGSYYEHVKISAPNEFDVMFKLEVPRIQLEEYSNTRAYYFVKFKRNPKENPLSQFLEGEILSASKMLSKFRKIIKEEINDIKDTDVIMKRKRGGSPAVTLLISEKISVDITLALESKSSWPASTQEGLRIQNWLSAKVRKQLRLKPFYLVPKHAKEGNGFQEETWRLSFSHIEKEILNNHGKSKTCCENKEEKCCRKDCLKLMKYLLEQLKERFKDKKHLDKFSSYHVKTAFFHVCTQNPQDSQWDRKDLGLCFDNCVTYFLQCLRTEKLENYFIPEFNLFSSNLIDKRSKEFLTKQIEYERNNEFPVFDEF
mcGAS inh = blocks mouse cGAS activity | recombinant cGAS, Kinase-Glo ATP depletion luminescence | Q8C6L5 | actives 0.15% (n = 160,000) | inhibition, % at 12.5 µM;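 note: 0% = negative control wells and 100% = reference inhibitor with no enzyme activity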
Numbers without * were called inactive; x = no result given; + = active, no number; ! = not active in a repeat. Hits are enriched below; roughly 0.28% of the tested compounds scored in any of these assays. Cut-off read from the data, not from the text of the source, unless noted: active = inhibition above about 40%; inactive = the rest.

SMILES	NPYLR7 agonist	hcGAS inh	mcGAS inh
N#CC(C(=O)C(F)(F)F)c1nc2ccccc2s1 (stereo unspecified)	1	44*	x
Cc1ccc(C2=NC(=Cc3ccc(N4CCOCC4)s3)C(=O)O2)cc1[N+](=O)[O-]	14	-36	x
Cc1[nH]n2c(=O)c(C#N)c(-c3ccccc3)nc2c1-c1ccccc1	-5	54*	x
COc1ccc(/C=C/C(=O)c2ccc(O)cc2O)cc1	-17	-1	x
CNS(=O)(=O)Cc1ccc(C#N)cc1	0	-2	x
CCCCCCCCCCCCOS(=O)(=O)O	-21	-3	x
N#C/C(=C/c1ccc(N2CCCCC2)o1)c1cccc(F)c1	63*	-1	x
COc1ccc(N=Cc2c(O)n(-c3ccccc3)c(=O)c3ccccc23)c(OC)c1	-3	-5	-6
O=C(Nc1cccc(C(=O)Nc2ccc(S(=O)(=O)O)c3cc(S(=O)(=O)O)cc(S(=O)(=O)O)c23)c1)Nc1cccc(C(=O)Nc2ccc(S(=O)(=O)O)c3cc(S(=O)(=O)O)cc(S(=O)(=O)O)c23)c1	-2	-1	86*
O=C(CN1C(=O)SC(=Cc2ccc(N3CCCCCC3)o2)C1=O)N1CCCCCC1	45*	-3	x
Nc1ccc2oc(=O)[nH]c2c1	2	-9	-6
Cc1cc(O)c(CN2CCN(C)CC2)c2c1C(=O)/C(=C/c1cccs1)O2	49*	-2	-6
Cc1noc(C)c1CC(=O)OC(C)C(=O)NC(N)=O (stereo unspecified)	5	-8	x
NC(=O)c1c(SCc2ccccc2)sc2c(O)cc(=O)[nH]c12	10	-8	-6
CCCC[n+]1c(C)cc(C=C2Sc3ccccc3N2CC)cc1C	258*	2	x
Cc1[nH]ccc2c1[nH]c1cc(=O)ccc12	-4	49*!	43*
O=C(Cc1cccs1)N1CCC(c2cn(Cc3cccc(F)c3)c3ccccc23)CC1	2	-7	-7
Cc1ccccc1-c1nc2ccc(Br)cn2c1NC1CCCCC1	9	-10	-8
O=C(C=Cc1ccccc1OC(F)F)c1ccc(F)cc1	-2	-5	43*
COCCNC(=O)c1ccc(CSc2nnc(-c3cccc(OC)c3)n2-c2ccccc2OC)cc1	29	-2	-8
Cc1ccc(C2SCCN2C(=O)Nc2c(Cl)cccc2Cl)o1 (stereo unspecified)	11	-8	-6
Nc1ncn([C@@H]2O[C@H](CO)[C@@H](O)[C@H]2O)c(=O)n1	46*!	4	-4
N#CC=CN1CCc2ccccc2C1	1	-3	x
O=c1[nH]c2ccccc2n2c(=S)[nH]nc12	0	38	52*
CCOc1cc2c(C#N)c(N(CC(C)C)CC(C)C)nc(N)c2c(N)n1	12	-7	x
SMILES	NPYLR7 agonist	hcGAS inh	mcGAS inh
CCOC(=O)c1cn[nH]c1S(=O)(=O)N1CCN(C2CCCCC2)CC1	1	-4	-6
CCOC(=O)c1sc(NC(=O)CSc2nnc(C)s2)c(C(=O)OCC)c1C	-4	-4	61*
CC1CCN(Cc2nc3c(c(=O)n(C)c(=O)n3C)n2CC(=O)C(C)(C)C)CC1	-8	-1	-2
O=c1nc2n3ccc(-c4ccncc4)cc3ncc-2s1	55*	-2	-2
COC(=O)n1c(=O)oc2cc(S(=O)(=O)N3CCOCC3)ccc21	-1	-6	x
O=C1N=c2ccc(F)cc2=C1c1sc(=S)[nH]c1O	-1	15	100*
C#CCOCC(O)CN(Cc1ccc2c(c1)OCO2)Cc1cc(C)ccc1C (stereo unspecified)	23	0	-4
Cc1ccccc1-c1nc2ccc(Cl)cn2c1NCc1ccccc1	2	-7	-8
Nc1ncnc(NC(CO)CCO)c1[N+](=O)[O-] (stereo unspecified)	4	0	x
O=C(NN=Cc1ccccc1C(F)(F)F)c1ccco1	-2	-2	-1
O=C1C2C(c3ccc(O)cc3)NN(Cc3ccccc3)C2C(=O)N1C1CCCCC1 (stereo unspecified)	-8	-2	-7
O=C1CCC(NC(=O)c2ccccc2Sc2ccccc2)CN1 (stereo unspecified)	0	-6	x
O=C(c1cccs1)c1cccs1	-1	-9	x
CCN1CCc2c(sc(NC(=O)C3CC3)c2-c2nc3ccccc3s2)C1	26	12	6
CCN1C(=O)/C(=C\C=C2/Sc3ccccc3N2CC)N(c2ccccc2)C1=S	-2	-5	-4
CCOC(=O)N1CCN(C(=O)c2cc(-c3ccc(OC)cc3OC)nn2-c2ccc([N+](=O)[O-])cc2)CC1	0	-8	-6
CCCCCn1c(=O)c2c(nc3n2CCN3c2ccccc2)n(C)c1=O	4	-5	x
CCCN1CCc2c(sc3c2c(NC(CC)CO)nc2nnnn23)C1 (stereo unspecified)	69*	-5	x
COc1cc(/C=C(\C#N)C(=O)c2ccc(O)c(O)c2)cc(I)c1O	191*	13	28
CCOC(=O)C1=C(O)/C(=C\c2cc(OC)cc(OC)c2)SC1=Nc1ccccc1F	-6	4	2
O=S(=O)(c1ccccc1)c1ccccc1Nc1ccccc1	0	78*	x
NC(=O)c1c(SCC(=O)c2ccc(F)cc2)sc2c(O)cc(=O)[nH]c12	1	0	-1
CCOC(=O)NNC(=O)C(CCSC)NS(=O)(=O)c1ccccc1 (stereo unspecified)	-1	-5	x
O=C(OCC1(O)C(Cl)C=CC(OC(=O)c2ccccc2)C1O)c1ccccc1 (stereo unspecified)	-14	-2	48*
CCOCCCN1COc2ccc3c(c2C1)O/C(=C\c1cccc(OC)c1OC)C3=O	22	-3	-6
SMILES	NPYLR7 agonist	hcGAS inh	mcGAS inh
N#Cc1ccccc1NC(=O)c1n[nH]c([N+](=O)[O-])c1Br	-3	44*	x
O=C(OCc1cc2c(cc1Br)OCO2)c1cnccn1	-1	69*	-2
CCc1ccc(CCC(=O)N2CCC3(CN(C)C(=O)O3)C2)cc1 (stereo unspecified)	10	0	-11
COc1ccc(OC)c(S(=O)(=O)N2CCN(c3cc(S(=O)(=O)NCC4CCCO4)ccc3OC)CC2)c1 (stereo unspecified)	5	-12	-7
CN1CCCN(CC(=O)NCCN2N=C(c3ccccc3)CCC2=O)CC1	7	-7	-11
O=C(NCCN1CCOCC1)c1cccc(CC2CCNCC2)c1	-4	-8	x
Cc1nn(CCNC(=O)c2ccc(Cl)cn2)c(C)c1Cl	5	-8	x
CC(=O)Oc1cc2oc(=O)c(Cl)c(C)c2cc1Cl	-1	72*	29
CCC(C)n1c(=S)[nH]c2sc3c(c2c1=O)CCCCC3 (stereo unspecified)	9	-1	-1
O=C(NC1CCN(C(=O)c2ccco2)CC1)c1cccc(C(F)(F)F)c1	-3	-4	x
COc1ccccc1N=c1oc2cc(O)ccc2cc1-c1nc2ccccc2[nH]1	81*	-4	-5
COC(C)(C)CC(C)NCc1ccc2nonc2c1 (stereo unspecified)	-8	-4	-6
COc1cc(-c2nc(C=Nc3cccc(C(F)(F)F)c3)c(O)o2)cc(OC)c1OC	-2	-6	x
COc1ccc(C(=O)N=c2sccn2Cc2cccc(C(=O)NC3CC3)c2)cc1OC	3	-16	x

Assay outcomes as filed in PubChem.
